CR mimetic SO: reduction of superoxide in aged yeast, primary screen, HTS. S. cerevisiae aged cells, superoxide DHE fluorescence; stronger effect = lower value. superoxide response (% of plate mean), % at 10 µM. 330,000 compounds, 0.18% hits;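 active = superoxide response under a set limit, about three screen SD below normal, cut at about 65% in these data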;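 note: yeast aged for seven days with compound at 30 °C before DHE staining; 100% = average MFI of all compound-treated wells on the plate with controls excluded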
NLRP3 yeast inh: NALP3 inflammasome inhibitors in reconstituted yeast, primary screen, luminescence, uHTS | 330,000 compounds, 0.39% hits | Yeast reconstituted NLRP3/ASC/caspase-1, beta-gal luminescence, 24 h | inhibition, % at 10 µM;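 active = inhibition of 50% or more; inactive = inhibition below 50%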;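 note: plate controls were induced DMSO wells for no effect and uninduced yeast grown without galactose for full effect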
tim23-1 inh: growth inhibitors of tim23-1 mutant yeast, primary screen, luminescence, uHTS; inhibition, % at 20 µM; AID 463212, 2010; S. cerevisiae tim23-1 growth, BacTiter-Glo luminescence, 24 h; 330,000 compounds, 1.3% hits;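 active = growth inhibition of the mutant yeast at or above 50%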;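 note: temperature-sensitive mutant grown at 25 °C; plate controls were DMSO-treated mutant yeast for no effect and medium wells lacking yeast for full effect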
tim10-1 inh: growth inhibitors of tim10-1 mutant yeast, primary screen, luminescence, uHTS; S. cerevisiae tim10-1 ts strain growth, BacTiter-Glo, 24 h; inhibition, % at 20 µM; 330,000 compounds, 2.2% hits; AID 463190, 2010;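 active = inhibition of at least 40%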;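 note: mutant grown at 25 °C; 0% = DMSO wells with yeast and 100% = wells holding no yeast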
TIM10 inh: growth inhibitors of isogenic TIM10 control yeast, primary screen, counter-screen for tim10-1 yeast inhibitor project, luminescence, uHTS. S. cerevisiae TIM10 strain growth, BacTiter-Glo luminescence, 24 h. inhibition, % at 10 µM. 330,000 compounds, 1.4% hits;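 active = inhibition of 40% or more at the single tested concentration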;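 note: wild-type TIM10 isogenic control strain grown at permissive 25 °C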
tim23-1 confirm: tim23-1 mutant yeast growth inhibitors, confirmation, luminescence, single concentration. shares compounds with tim23-1 inh. S. cerevisiae tim23-1 growth, BacTiter-Glo luminescence, 24 h. inhibition, % at 20 µM. 4,400 compounds, 83% hits. AID 463218, 2010;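 active = inhibition above about 39% in either of two replicate wells at 20 µM, limit read from the data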;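 note: temperature-sensitive tim23-1 mutant grown at 25 °C; 0% = DMSO wells with yeast and 100% = medium wells without yeast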
* = called active by the depositor. Rows were chosen to be rich in hits. Some 3.8% of all compounds tested hit in one or more screens of this group.

`CCN(CC)S(=O)(=O)c1ccc(C(=O)OCn2nnc3ccccc3c2=O)cc1` gave CR mimetic SO 103, NLRP3 yeast inh 11, tim23-1 inh 70*, tim10-1 inh 14, TIM10 inh -21 and tim23-1 confirm 56*.
Cn1ncc(Cl)c1C(=O)NNC(=O)Nc1cccc2ccccc12 was read as CR mimetic SO 105, NLRP3 yeast inh 22, tim23-1 inh 3, tim10-1 inh 17 and TIM10 inh 2.
O=C(NC(=S)Nc1cccc(Cl)c1N1CCCCC1)c1ccco1 was read as CR mimetic SO 107, NLRP3 yeast inh -2, tim23-1 inh 51*, tim10-1 inh 38, TIM10 inh 34 and tim23-1 confirm 29.
For Cc1ccc(C)c(SCC(=O)Nc2ccc(S(=O)(=O)Nc3ncccn3)cc2)c1 the results were CR mimetic SO 109, NLRP3 yeast inh 8, tim23-1 inh 15, tim10-1 inh -6 and TIM10 inh 12.
CCOc1cc2c3c(c1)C(C)=CC(C)(C)N3C(=O)C2=O was read as CR mimetic SO 95, NLRP3 yeast inh 29, tim23-1 inh 56*, tim10-1 inh 11, TIM10 inh 14 and tim23-1 confirm 56*.
`COc1cc(C(=O)NCC(=O)N2CCN(S(=O)(=O)c3cc(C)ccc3C)CC2)cc(OC)c1OC` gave CR mimetic SO 104, NLRP3 yeast inh 11, tim23-1 inh 25, tim10-1 inh 12 and TIM10 inh 15.
For O=C(NCCO)Nc1ccc(Cl)cc1 the results were CR mimetic SO 101, NLRP3 yeast inh 13, tim23-1 inh 0, tim10-1 inh 5 and TIM10 inh -9.
`CCCn1c(C)cc(C(=O)COC(=O)CN=C2NS(=O)(=O)c3ccccc32)c1C` gave CR mimetic SO 98, NLRP3 yeast inh 14, tim23-1 inh 1, tim10-1 inh 0 and TIM10 inh 9.
For COc1cccc(C(=O)Nc2cccc(-c3ccccc3)c2)c1 the results were CR mimetic SO 103, NLRP3 yeast inh 28, tim23-1 inh 55*, tim10-1 inh 32, TIM10 inh 25 and tim23-1 confirm 49*.
Screening O=C(N/N=C/c1ccc(Br)s1)c1cccs1 returned CR mimetic SO 101, NLRP3 yeast inh 24, tim23-1 inh 57*, tim10-1 inh 19, TIM10 inh 35 and tim23-1 confirm 63*.
`O=C1OC(/C=C/c2ccc(Cl)cc2)=NC/1=C/c1ccco1` gave CR mimetic SO 97, NLRP3 yeast inh 1, tim23-1 inh 60*, tim10-1 inh 34, TIM10 inh 24 and tim23-1 confirm 42*.
For O=C1CC(N2CCN(c3ccc(Cl)cc3)CC2)C(=O)N1c1ccccc1 (stereo unspecified) the results were CR mimetic SO 100, NLRP3 yeast inh 20, tim23-1 inh 11, tim10-1 inh -12 and TIM10 inh -9.
CCOc1ccc(Nc2nc(N)nc(CCl)n2)cc1 was read as CR mimetic SO 101, NLRP3 yeast inh 6, tim23-1 inh 23, tim10-1 inh 24 and TIM10 inh 23.
COc1ccc(-c2csc(NS(=O)(=O)c3ccc([N+](=O)[O-])cc3)n2)cc1 was read as CR mimetic SO 109, NLRP3 yeast inh 13, tim23-1 inh 84*, tim10-1 inh 17, TIM10 inh 3 and tim23-1 confirm 9.
`O=C(NC(=S)Nc1ccc2c(c1)OCCO2)c1ccccc1` gave CR mimetic SO 83, NLRP3 yeast inh 47, tim23-1 inh 54*, tim10-1 inh 23, TIM10 inh 33 and tim23-1 confirm 44*.
`C/C(Cl)=C\COc1cc(C)nc2c(Br)cccc12` gave CR mimetic SO 101, NLRP3 yeast inh 37, tim23-1 inh 29, tim10-1 inh 30 and TIM10 inh 12.
For Cc1cccc2cccnc12 the results were CR mimetic SO 119, NLRP3 yeast inh 7, tim23-1 inh -7, tim10-1 inh -15 and TIM10 inh -5.
`COc1cc(C(=O)n2cnc3ccccc32)c([N+](=O)[O-])cc1OC` gave CR mimetic SO 86, NLRP3 yeast inh 6, tim23-1 inh 13, tim10-1 inh 22 and TIM10 inh 13.
For O=C(Cc1cnc2ncnn2c1)N1CCc2c([nH]c3ccccc23)C1c1ccccn1 (stereo unspecified) the results were CR mimetic SO 94, NLRP3 yeast inh 13, tim23-1 inh 59*, tim10-1 inh -3, TIM10 inh -11 and tim23-1 confirm 3.
`COc1ccc(/C=c2\sc3nc(=O)c(C)nn3c2=O)c(OC)c1` gave CR mimetic SO 102, NLRP3 yeast inh 18, tim23-1 inh 53*, tim10-1 inh 31, TIM10 inh 8 and tim23-1 confirm 39*.
Screening CCCCN(Cc1ccco1)S(=O)(=O)c1csc(C(N)=O)c1 returned CR mimetic SO 113, NLRP3 yeast inh 3, tim23-1 inh 8, tim10-1 inh 9 and TIM10 inh 7.
`CC(C)Oc1cc(O)c2c(=O)c(-c3ccc(O)cc3)coc2c1` gave CR mimetic SO 85, NLRP3 yeast inh 15, tim23-1 inh 57*, tim10-1 inh 37, TIM10 inh 22 and tim23-1 confirm 61*.
O=C(Nc1ccc(Nc2ccccc2)cc1)c1ccccc1 was read as CR mimetic SO 107, NLRP3 yeast inh 47, tim23-1 inh 56*, tim10-1 inh -38, TIM10 inh 6 and tim23-1 confirm 60*.
Screening CCc1ccc(-c2cc(C)no2)cc1S(=O)(=O)N1CCN(c2ccc(F)cc2)CC1 returned CR mimetic SO 92, NLRP3 yeast inh 14, tim23-1 inh 11, tim10-1 inh 7 and TIM10 inh 5.
Screening CC1(C)CC(=O)C(N=Nc2cccnc2)=C(O)C1 returned CR mimetic SO 110, NLRP3 yeast inh -13, tim23-1 inh 52*, tim10-1 inh 8, TIM10 inh 5 and tim23-1 confirm 23.
Cc1ccc(Sc2ccc(N)cc2C#N)cc1 was read as CR mimetic SO 106, NLRP3 yeast inh 29, tim23-1 inh 58*, tim10-1 inh 35, TIM10 inh 11 and tim23-1 confirm 37.
Cc1ccc(OCC(=O)N/N=C\c2cccn2C)c([N+](=O)[O-])c1 was read as CR mimetic SO 103, NLRP3 yeast inh 14, tim23-1 inh 8, tim10-1 inh 3 and TIM10 inh -1.
`Cc1coc2c(C)c3oc(=O)c(CCC(=O)N[C@@H](C)C(=O)N[C@@H](Cc4ccccc4)C(=O)O)c(C)c3cc12` gave CR mimetic SO 88, NLRP3 yeast inh -2, tim23-1 inh -4, tim10-1 inh 9 and TIM10 inh 5.
